For seven molecules, Potency and outcome results are on record in PubChem BioAssay (Tox21).

Assay [1] is described as follows: Human pregnane X receptor (PXR) small molecule agonists, qHTS cell viability counter screen (AID 1346977). Further: nearly all actives have a fitted effect of over 50% in size. Further: potency means the concentration at half of the fitted maximal effect. The gist of the method: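 In each well, the PXR reporter HepG2 line was checked for viability: CellTiter-Fluor reagent added 23hr post-dosing, fluorescence read after 1hr incubation at 37C.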
For orientation: Quantitative high-throughput screening tests each substance at several concentrations.

Assay [2] is described as follows: Caspase-3/7 induction in HepG2 cells by small molecules, qHTS assay (AID 1346978). Further: nearly all actives have a fitted effect of over 15% in size. The essentials: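 Caspase-3/7 induction was measured by Caspase-Glo 3/7 luminescence (30 min, room temperature) after a 17 hr compound exposure of wild-type HepG2 cells seeded at 2,000 per well and pre-incubated 5 hr.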
The nature of assay [3]: Caspase-3/7 induction in CHO-K1 cells by small molecules, qHTS assay (AID 1346980). Further: nearly all actives have a fitted effect of over 15% in size. The essentials: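 Luminescent Caspase-Glo 3/7 read (30min, room temperature) quantified apoptosis induction. Cells were wild-type CHO-K1, treated with compound for 17hr at 37 C and 5% CO2.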
Assay [4] is described as follows: Caspase-3/7 induction in HepG2 cells by small molecules, qHTS cell viability counter screen (AID 1346981). Further: series mostly up to about 92 µM; nearly all actives have a fitted effect of over 30% in size. The gist of the method: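 Wild-type HepG2 cells (2,000/well) were allowed to settle for 5 hr at 37 C, 5% CO2, then dosed with compounds in DMSO by pin transfer. After 16 hr at 37 C, CellTiter-Fluor was added and fluorescence read 1 hr later.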
Assay [5] addresses Nuclear receptor subfamily 1 group I member 2 (Homo sapiens) (UniProt O75469). Put plainly: Human pregnane X receptor (PXR) small molecule agonists, qHTS assay (AID 1346982). Further: nearly all actives have a fitted effect of over 35% in size. Further: potency means the concentration at half of the fitted maximal effect. The gist of the method:
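PXR-Luc HepG2 cells (CYP3A4 promoter-driven luciferase) were seeded in medium with 5% charcoal-stripped FBS, left 5 hr at 37 C, then exposed to compounds in DMSO for 24 hr. Luminescence was read after ONE-Glo addition.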

Assay [6] has the same target. Put plainly: Human pregnane X receptor (PXR) activation by small molecules, qHTS assay (AID 1346985). Further: nearly all actives have a fitted effect of over 40% in size. Further: potency means the concentration at half of the fitted maximal effect. The gist of the method: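 DPX-2 cells (HepG2 co-transfected with a PXR response element and a CYP3A4-promoter luciferase construct) were seeded at 2,000 per well, rested 5 hr at 37C, then exposed to DMSO-dissolved compounds for 24 hr. Activation was read as luciferase luminescence.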

Assay [7] has as its target Cytochrome P450 2D6 (Homo sapiens) (UniProt P10635). The assay is described as follows: Cytochrome P450 Family 2 Subfamily D Member 6 (CYP2D6) small molecule antagonists: luciferase reporter qHTS assay (AID 1671196). Further: nearly all actives have a fitted effect of over 50% in size. Further: potency means the concentration at half of the fitted maximal effect. The essentials:
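CYP2D6 enzyme–substrate mix was held with compound for 10 min at room temperature, then NADPH regeneration solution was added and the reaction ran 1 h at room temperature. Luciferin product was detected by luminescence after 20 min with detection reagent.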
(In general: Reporter assays use an easily measured gene product as a stand-in for the process of interest.)

The target of assay [8] is Cytochrome P450 2C19 (Homo sapiens) (UniProt P33261). Put plainly: Cytochrome P450 Family 2 Subfamily C Member 19 (CYP2C19) small molecule antagonists: luciferase reporter qHTS assay (AID 1671197). Further: nearly all actives have a fitted effect of over 65% in size. Further: potency means the concentration at half of the fitted maximal effect. The essentials: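 Luminescent readout of CYP2C19 activity: luciferin product detected 20 min after adding detection reagent. Before that, compound and enzyme-substrate mix preincubated 10 min at room temperature; NADPH-regenerating system started a 1 h, 37C reaction. Ketoconazole as positive control.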

Assay [9] addresses Cytochrome P450 2C9 (Homo sapiens) (UniProt P11712). The assay is described as follows: Cytochrome P450 Family 2 Subfamily C Member 9 (CYP2C9) small molecule antagonists: luciferase reporter qHTS assay (AID 1671198). Further: nearly all actives have a fitted effect of over 50% in size. Further: potency means the concentration at half of the fitted maximal effect. The essentials: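 Enzyme-substrate mix preincubated with compound 10 min at room temperature; reaction started with NADPH regeneration solution, 1 h 37C. Luminescent luciferin product read after 20 min detection reagent.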

Assay [10] deals with Cytochrome P450 1A2 (Homo sapiens) (UniProt P05177). Put plainly: Cytochrome P450 Family 1 Subfamily A Member 2 (CYP1A2) small molecule antagonists: luciferase reporter qHTS assay (AID 1671199). Further: nearly all actives have a fitted effect of over 50% in size. Further: potency means the concentration at half of the fitted maximal effect. The essentials: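 Human CYP1A2 activity measured with a P450-Glo proluciferin substrate; compounds in DMSO preincubated 10 min at room temperature with enzyme-substrate mix, then NADPH regeneration system added for 1 h. Luciferin detection reagent, 20 min, luminescence read.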

For assay [11], the target named is Voltage-gated inwardly rectifying potassium channel KCNH2 (Homo sapiens) (UniProt Q12809). The assay is described as follows: Human Ether-a-go-go-Related Gene (hERG) channel small molecule antagonists: fluorescence cell-based qHTS assay (AID 1671200). Further: nearly all actives have a fitted effect of over 50% in size. Further: potency means the concentration at half of the fitted maximal effect. The essentials:
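In this thallium-flux screen, overnight-cultured U2OS cells bearing the channel are dye-loaded in darkness for an hour, rested 10 min at room temperature, and then monitored kinetically at 480/540 nm for two minutes post-stimulus.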

The target in assay [12] is Cytochrome P450 3A4 (Homo sapiens) (UniProt P08684). The assay is described as follows: Cytochrome P450 Family 3 Subfamily A Member 4 (CYP3A4) small molecule antagonists: luciferase reporter qHTS assay (AID 1671201). The essentials:
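CYP3A4 activity was followed with a P450-Glo proluciferin substrate. Test compounds in DMSO were preincubated 10 min; NADPH regeneration then ran 1 h, and light output was read 20 min after detection reagent.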

The nature of assay [13]: Caspase-3/7 induction in CHO-K1 cells by small molecules, qHTS cell viability counter screen (AID 1346979). Further: nearly all actives have a fitted effect of over 35% in size. The essentials:
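Following a 5hr settling period, CHO-K1 cells at 1,500 per well received DMSO-dissolved compounds. Cell viability was quantified 16hr later by CellTiter-Fluor fluorescence, measured after 1hr with reagent at 37C.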

Assay [14] deals with Nuclear receptor subfamily 1 group I member 2 (Homo sapiens) (UniProt O75469). The assay is described as follows: CYP3A4 induction through human pregnane X receptor (PXR) by small molecules, qHTS assay (AID 1346984). Further: nearly all actives have a fitted effect of over 40% in size. The gist of the method: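 DPX-2 cells (HepG2 co-transfected with PXR and CYP3A4 promoter-luciferase) treated with compounds 24 h at 37C; luciferin-IPA CYP3A4 substrate 3uM final added for 3 h, then One-Glo; luminescence read. qHTS format.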

A number with no mark means an inactive call. Results filed as inconclusive are left out. Calls of active or inactive are those of the source. The call rests on the fitted dose curve; in most records, active means well fitted curve in the direction sought with a large enough effect in the repeat runs; inconclusive means weak or mixed curves; inactive means no such curve, though single readings can be large; an effect the other way counts as inactive or inconclusive.

Sequence of Nuclear receptor subfamily 1 group I member 2 (Homo sapiens) (O75469 whole entry, looked up): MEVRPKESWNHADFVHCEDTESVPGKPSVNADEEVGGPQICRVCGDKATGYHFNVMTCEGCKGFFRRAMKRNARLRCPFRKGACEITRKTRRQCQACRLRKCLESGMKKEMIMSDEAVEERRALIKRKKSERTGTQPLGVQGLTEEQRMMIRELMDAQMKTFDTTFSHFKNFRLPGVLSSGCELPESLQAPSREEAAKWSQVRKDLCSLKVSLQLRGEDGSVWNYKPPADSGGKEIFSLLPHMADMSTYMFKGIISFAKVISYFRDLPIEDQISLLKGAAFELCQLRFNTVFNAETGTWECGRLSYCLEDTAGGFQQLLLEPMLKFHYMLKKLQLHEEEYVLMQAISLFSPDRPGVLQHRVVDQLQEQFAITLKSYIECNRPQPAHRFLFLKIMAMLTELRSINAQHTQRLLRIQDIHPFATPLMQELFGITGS
Sequence of Cytochrome P450 2C19 (Homo sapiens) (P33261 whole entry, looked up): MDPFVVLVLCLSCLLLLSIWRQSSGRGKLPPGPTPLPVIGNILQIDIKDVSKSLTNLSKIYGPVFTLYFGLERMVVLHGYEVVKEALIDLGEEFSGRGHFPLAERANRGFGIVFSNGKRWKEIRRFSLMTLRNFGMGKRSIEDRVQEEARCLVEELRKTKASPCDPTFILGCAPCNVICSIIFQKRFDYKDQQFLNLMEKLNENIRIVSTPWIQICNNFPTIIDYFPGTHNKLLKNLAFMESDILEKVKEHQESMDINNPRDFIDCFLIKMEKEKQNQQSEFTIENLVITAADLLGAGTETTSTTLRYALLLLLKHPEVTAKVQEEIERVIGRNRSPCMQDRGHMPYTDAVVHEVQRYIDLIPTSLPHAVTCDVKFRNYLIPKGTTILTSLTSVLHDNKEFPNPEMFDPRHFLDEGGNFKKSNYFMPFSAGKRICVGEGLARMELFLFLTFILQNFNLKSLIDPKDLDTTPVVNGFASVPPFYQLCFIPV
Sequence of Cytochrome P450 2C9 (Homo sapiens) (P11712 whole entry, looked up): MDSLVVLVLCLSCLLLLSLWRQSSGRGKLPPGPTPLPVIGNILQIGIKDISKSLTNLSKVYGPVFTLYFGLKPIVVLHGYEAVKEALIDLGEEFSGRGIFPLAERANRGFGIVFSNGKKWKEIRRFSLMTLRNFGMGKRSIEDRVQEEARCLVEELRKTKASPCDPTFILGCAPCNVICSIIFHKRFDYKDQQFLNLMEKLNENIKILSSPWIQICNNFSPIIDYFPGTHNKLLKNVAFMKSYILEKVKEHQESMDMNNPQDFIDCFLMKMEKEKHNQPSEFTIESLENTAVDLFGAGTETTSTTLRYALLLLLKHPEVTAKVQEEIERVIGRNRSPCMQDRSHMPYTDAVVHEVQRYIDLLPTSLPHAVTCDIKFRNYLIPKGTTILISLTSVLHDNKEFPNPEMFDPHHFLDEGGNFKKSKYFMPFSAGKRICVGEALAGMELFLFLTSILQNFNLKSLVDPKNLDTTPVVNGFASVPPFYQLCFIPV
Sequence of Cytochrome P450 2D6 (Homo sapiens) (P10635 whole entry, looked up): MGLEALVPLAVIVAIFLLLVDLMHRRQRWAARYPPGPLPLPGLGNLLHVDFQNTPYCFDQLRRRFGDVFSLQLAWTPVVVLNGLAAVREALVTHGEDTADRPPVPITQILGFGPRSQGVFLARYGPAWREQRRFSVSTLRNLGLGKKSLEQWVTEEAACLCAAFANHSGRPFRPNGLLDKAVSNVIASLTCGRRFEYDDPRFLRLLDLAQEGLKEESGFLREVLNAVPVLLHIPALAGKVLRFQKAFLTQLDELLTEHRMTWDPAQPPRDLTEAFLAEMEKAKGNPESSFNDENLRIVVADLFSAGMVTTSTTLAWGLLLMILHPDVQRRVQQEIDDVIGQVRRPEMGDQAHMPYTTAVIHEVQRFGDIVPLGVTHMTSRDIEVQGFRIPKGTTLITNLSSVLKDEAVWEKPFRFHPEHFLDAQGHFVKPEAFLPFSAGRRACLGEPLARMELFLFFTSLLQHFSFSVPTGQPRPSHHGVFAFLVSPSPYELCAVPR
Sequence of Cytochrome P450 3A4 (Homo sapiens) (P08684 whole entry, looked up): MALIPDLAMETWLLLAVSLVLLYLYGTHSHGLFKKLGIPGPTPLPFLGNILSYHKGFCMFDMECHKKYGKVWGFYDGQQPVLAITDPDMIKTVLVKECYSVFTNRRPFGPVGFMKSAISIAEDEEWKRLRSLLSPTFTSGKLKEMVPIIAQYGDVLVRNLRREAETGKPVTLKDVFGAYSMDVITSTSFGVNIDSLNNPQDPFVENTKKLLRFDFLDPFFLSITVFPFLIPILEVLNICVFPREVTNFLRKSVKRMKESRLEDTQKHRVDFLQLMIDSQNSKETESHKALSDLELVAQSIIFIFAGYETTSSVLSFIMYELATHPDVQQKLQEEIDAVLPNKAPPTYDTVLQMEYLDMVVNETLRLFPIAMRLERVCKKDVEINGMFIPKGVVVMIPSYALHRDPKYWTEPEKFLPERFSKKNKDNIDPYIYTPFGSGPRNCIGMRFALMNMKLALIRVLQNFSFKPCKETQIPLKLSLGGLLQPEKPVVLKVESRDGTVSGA
Sequence of Voltage-gated inwardly rectifying potassium channel KCNH2 (Homo sapiens) (Q12809 whole entry, looked up): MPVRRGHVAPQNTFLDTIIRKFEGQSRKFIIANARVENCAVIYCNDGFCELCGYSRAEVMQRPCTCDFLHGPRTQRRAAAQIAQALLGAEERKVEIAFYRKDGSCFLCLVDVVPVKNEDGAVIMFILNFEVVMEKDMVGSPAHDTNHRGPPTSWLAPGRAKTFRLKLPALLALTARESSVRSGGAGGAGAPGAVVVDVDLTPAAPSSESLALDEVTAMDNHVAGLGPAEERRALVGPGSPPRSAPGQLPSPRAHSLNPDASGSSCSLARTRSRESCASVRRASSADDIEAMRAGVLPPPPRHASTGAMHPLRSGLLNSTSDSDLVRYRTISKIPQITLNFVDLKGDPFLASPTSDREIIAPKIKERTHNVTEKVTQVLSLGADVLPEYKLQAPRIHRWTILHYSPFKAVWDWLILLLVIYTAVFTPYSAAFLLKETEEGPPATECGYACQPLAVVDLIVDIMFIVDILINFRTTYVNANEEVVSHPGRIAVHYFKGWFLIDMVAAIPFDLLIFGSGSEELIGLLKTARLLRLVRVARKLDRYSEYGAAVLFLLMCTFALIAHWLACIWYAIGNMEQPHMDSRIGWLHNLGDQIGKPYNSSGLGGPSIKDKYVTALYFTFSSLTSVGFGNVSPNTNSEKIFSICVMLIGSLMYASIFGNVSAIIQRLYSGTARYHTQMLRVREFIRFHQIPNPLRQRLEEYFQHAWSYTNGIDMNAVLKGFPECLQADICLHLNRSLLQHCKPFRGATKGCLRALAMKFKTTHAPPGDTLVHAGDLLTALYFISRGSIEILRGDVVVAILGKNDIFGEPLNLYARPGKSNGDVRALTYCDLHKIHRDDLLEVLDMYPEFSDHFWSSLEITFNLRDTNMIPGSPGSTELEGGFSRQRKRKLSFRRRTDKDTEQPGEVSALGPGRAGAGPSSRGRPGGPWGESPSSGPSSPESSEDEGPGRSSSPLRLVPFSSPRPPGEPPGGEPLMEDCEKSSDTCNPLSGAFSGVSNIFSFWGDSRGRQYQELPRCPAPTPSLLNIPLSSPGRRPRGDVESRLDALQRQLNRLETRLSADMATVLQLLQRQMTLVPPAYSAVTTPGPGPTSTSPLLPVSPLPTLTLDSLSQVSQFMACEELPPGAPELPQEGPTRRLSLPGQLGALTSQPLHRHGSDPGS
Sequence of Cytochrome P450 1A2 (Homo sapiens) (P05177 whole entry, looked up): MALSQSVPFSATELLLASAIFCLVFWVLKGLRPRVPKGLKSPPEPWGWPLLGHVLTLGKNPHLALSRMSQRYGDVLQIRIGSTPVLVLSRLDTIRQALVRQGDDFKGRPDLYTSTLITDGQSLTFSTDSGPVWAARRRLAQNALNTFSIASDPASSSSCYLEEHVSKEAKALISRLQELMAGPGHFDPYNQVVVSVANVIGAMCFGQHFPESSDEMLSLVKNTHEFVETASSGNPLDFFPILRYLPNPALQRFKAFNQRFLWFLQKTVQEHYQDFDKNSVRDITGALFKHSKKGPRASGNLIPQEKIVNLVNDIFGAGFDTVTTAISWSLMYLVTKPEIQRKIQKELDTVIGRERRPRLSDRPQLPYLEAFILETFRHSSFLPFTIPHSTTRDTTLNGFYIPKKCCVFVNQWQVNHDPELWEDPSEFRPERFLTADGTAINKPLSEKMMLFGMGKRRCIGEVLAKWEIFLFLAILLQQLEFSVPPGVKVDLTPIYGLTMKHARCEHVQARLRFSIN

As for `CC(C)CCCC(C)CCCC(C)CCCCC(C)CCCC(C)CCCC(C)C` (stereo not given), the Potency result in assay [1], in assay [5], in [6], in assay [7], in [8] and in assay [9] was “inactive” each time. Further, the Potency entry in assay [10], in [11] and in assay [12] was “inactive” throughout. Also, the outcome in assay [2], in assay [3] and in assay [4] was inactive.

`C=C(C)[C@@H]1CCC2=CC(=O)C[C@@H](C)[C@]2(C)C1`: the Potency entry in [1], in assay [13], in assay [7], in [10], in assay [11] and in assay [12] was “inactive” each time. Further, the molecule was called inactive in [2], in [3] and in assay [4]. Besides, the Potency in [8] is 6.33 µM (active); in assay [9], 39.9 µM (active).

With `OCc1ccccn1`, the Potency result in assay [1], in assay [5], in assay [14], in assay [6], in assay [7] and in [9] was “inactive” throughout. Moreover, the Potency result in [10], in [11] and in assay [12] was “inactive” each time. Further, the result in assay [2] and in assay [4] was inactive.

As to `CCCC=O`, the Potency result in [1], in [5], in assay [7], in assay [8], in [9] and in assay [10] was “inactive” in each case. Further, the Potency entry in assay [12] is “inactive”. Further, the molecule was called inactive in assay [2], in [3] and in assay [4].

`c1cc(CN2CCCCC2)cc(OCCCNc2nc3ccccc3s2)c1`: the Potency in assay [1] was 23.7 µM (active); in assay [5], 5.31 µM (active); in [6], 22.4 µM (active); in [7] it was 3.89 µM (active); in assay [11], 8.49 µM (active). Besides, the result in [2] and in assay [3] was inactive. The Potency result in [14], in assay [8], in assay [9] and in assay [10] was “inactive” each time.

Turning to `CCCCCCCCN(C)CCCCCCCC`, the Potency entry in assay [1], in assay [13], in [5], in [10] and in assay [12] was “inactive” in each case. In addition, the outcome in assay [2], in assay [3] and in [4] was inactive. The results for the Potency in assay [7] and in assay [11] were 64 µM (active) and 1.57 µM (active), respectively.

Take `CC(C)N1C(=O)c2ccccc2C1=O`: the Potency result in assay [1], in [13], in assay [7], in [8], in assay [9] and in [11] was “inactive” in each case. For the same molecule, the call in assay [2], in [3] and in assay [4] was inactive. The Potency in [10] was 35.6 µM (active).
